# Data taken from PubChem BioAssay (Tox21).
# Several values for one entry are separate records, joined by “and”; a condition that tells them apart may be missing. Identical values can stand only once. Results filed as inconclusive are left out. Where a call stands in place of a potency, no number is given. Activity calls are given as the source filed them. Calls follow the shape of the dose curve; as a rule, active = well fitted curve in the direction sought with a large enough effect in the repeat runs; inconclusive = weak or mixed curves; inactive = no such curve, though single readings can be large; an effect the other way counts as inactive or inconclusive.
# Experiments:
# [1] = qHTS assay to identify small molecule antagonists of the retinoid acid receptor (RAR) signaling pathway - cell viability counter screen (AID 1159551); also: nearly all actives have a fitted effect of over 35% in size; also: potency is read from the fitted curve at half-maximal effect
# Summary of the method: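 Retinol-stimulated (1 uM final) C3RL4 cells, compound 6 h, 37 C; readout CellTiter-Glo luminescence (ATP) after 30 min RT incubation.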
# [2] = qHTS assay to identify small molecule antagonists of the retinoic acid receptor (RAR) signaling pathway (AID 1159552; also: nearly all actives have a fitted effect of over 50% in size; also: potency is read from the fitted curve at half-maximal effect)
# Summary of the method: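 Retinol at 1 uM final stimulated RARE-luciferase expression in C3RL4 cells exposed to test compounds for 6 hr at 37 C. Reduced luminescence, read 30 min after detection reagent, indicated pathway antagonism.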
# [3] = qHTS assay to identify small molecule agonists of the retinoic acid receptor (RAR) signaling pathway (AID 1159553)
# Summary of the method: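 Reporter readout comes from luciferase under RARE control in C3RL4 cells; compound exposure lasts 6 hr at 37 C in 5% CO2, and luminescence is recorded following a 30 min room-temperature incubation with reagent.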
# [4] = qHTS assay to identify small molecule antagonists of the estrogen related receptor (ERR) signaling pathway from Tox21 library - cell viability counter screen (AID 1224834); also: nearly all actives have a fitted effect of over 30% in size; also: potency is read from the fitted curve at half-maximal effect
# Summary of the method: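 After 17.5 h of compound exposure at 37 C, ERR cells are incubated with CellTiter-Fluor for 30 min and fluorescence intensity serves as the viability measure.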
# [5] = qHTS assay to identify small molecule antagonists of the estrogen related receptor (ERR) signaling pathway - cell viability counter screen (AID 1224818); also: series mostly up to about 46 µM
# Summary of the method: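 After a 6 h pre-incubation, ERR cells were dosed by pin tool with compounds, positive/negative controls or DMSO alone. Following 17.5 h at 37 C and 30 min with CellTiter-Fluor, fluorescence was recorded.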
# [6] = qHTS assay to identify small molecule antagonists of the estrogen related receptor signaling pathway with the pleiotropic PPARgamma coactivator (PGC) cell viability counter screen (AID 1224822; also: series mostly up to about 46 µM)
# Summary of the method: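 PGC/ERR cells were plated at 2,000 per well and allowed 6 h to settle before compound addition. Following 17.5 h at 37 C, CellTiter-Fluor reagent was added and fluorescence was read 30 min later.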
compound,measurement,setting,value
N#C/C=C/C#N,Potency,[1],inactive
same,Potency,[2],inactive
same,Potency,[3],inactive
O=C1c2ccccc2C(=O)C1C(=O)C(c1ccccc1)c1ccc(Cl)cc1 (stereo not given),Potency,[1],inactive
same,Potency,[2],inactive
same,Potency,[3],inactive
CC[C@H]1C[C@@H]2C[C@H]3c4[nH]c5ccc(OC)cc5c4CCN(C2)[C@@H]13,Potency,[1],inactive
same,Potency,[2],inactive
Clc1ccc(-c2ccc(Cl)c(Cl)c2Cl)c(Cl)c1Cl,Potency,[1],inactive
same,Potency,[2],inactive
same,Potency,[3],inactive
same,Potency,[4],inactive
O=C(O)COc1nc(Cl)c(Cl)cc1Cl,Potency,[1],inactive
same,Potency,[2],inactive
same,Potency,[3],inactive
same,outcome,[5],inactive
same,Potency,[6],inactive
same,Potency,[4],inactive
CC(=O)/C=C/c1ccc2c(c1)OCO2,Potency,[1],inactive
same,Potency,[2],inactive
CCOP(=S)(OCC)SCCS(=O)(=O)CC,Potency,[1],inactive
Clc1ccc(C(Cl)(Cl)Cl)c(Cl)c1,Potency,[1],inactive
same,Potency,[2],inactive
same,Potency,[3],inactive
O=[N+]([O-])c1ccc2ccc3cccc4ccc1c2c34,Potency,[1],inactive
same,Potency,[2],inactive
same,Potency,[3],inactive
Clc1ccc(C(c2ccccc2Cl)C(Cl)(Cl)Cl)cc1 (stereo not given),Potency,[1],inactive
BrC(Br)C(Br)(Br)Br,Potency,[1],inactive
same,Potency,[2],30.8 µM (active)
same,Potency,[3],inactive
Oc1cc(Cl)c(Cl)c(Cl)c1,Potency,[1],inactive
C[C@@H]1O[C@@H](O[C@H]2C[C@@H](O)[C@]3(CO)[C@H]4[C@H](O)C[C@]5(C)[C@@H](C6=CC(=O)OC6)CC[C@]5(O)[C@@H]4CC[C@]3(O)C2)[C@H](O)[C@H](O)[C@H]1O,Potency,[1],inactive
same,Potency,[2],inactive
same,Potency,[3],inactive
same,outcome,[5],inactive
same,Potency,[4],91.9 nM (active) and 84.1 nM (active)
CC(C)N1C(=O)N(c2ccccc2)CSC1=NC(C)(C)C,Potency,[1],inactive
N#CCCC(Br)(C#N)CBr (stereo not given),Potency,[1],68.6 µM (active)
same,Potency,[2],21.7 µM (active)
